An excerpt weighted towards active compounds, which were near 4.1% of everything screened.
EBV LMP1 NFkB = reduces LMP1-driven NF-kappaB luciferase signal | LMP1-induced NF-kappaB luciferase reporter cells, luminescence | inhibition, % at 12.5 µM | hit rate 0.69% among 350,000 | AID 504558; in the data active = inhibition above about 41%;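 note: 0% = neutral control wells and 100% = reference inhibitor control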
TWEAK Fn14 block = blocks TWEAK-Fn14 interaction in a reporter cell assay; hit rate 2% among 360,000; inhibition, % at 10 µM; AID 1159606; TWEAK-stimulated Fn14 reporter cells, luciferase luminescence, 8 h; in the data active = inhibition above about 50%
Peg3 prom inh = reduces Peg3 promoter-driven luciferase expression in HeLa; inhibition, % at 20 µM; AID 588405; HeLa PEG-Prom luciferase reporter, luminescence, overnight; hit rate 1.7% among 360,000;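 active = inhibition of at least 50% at 20 µM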
TRPM1 prom inh = inhibitors of MITF-driven TRPM1 promoter in melanoma cells | SK-MEL-5 TRPM1 promoter luciferase, 24 h | inhibition, % at 12.5 µM | hit rate 0.83% among 330,000 | AID 488899;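 active = mean inhibition across replicates of 60% or more, whatever share of single replicates reaches that level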
Shn3 inh set2 = inhibitors of Schnurri-3 3'UTR reporter in osteoblasts | AID 588674 | hit rate 0.52% among 360,000 | inhibition, % at 12.5 µM | Clone20 osteoblast Shn3 3'UTR firefly luciferase, 24 h;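 active = mean inhibition of at least 75% with every replicate also reaching 75%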;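 note: 0% = median of neutral control wells and 100% = pilot-screen positive control compound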
TROY signal inh = TROY signaling inhibition | Q293 LMP1-TROYcd NF-kB luciferase reporter, 4 h | inhibition, % at 10 µM | hit rate 0.98% among 360,000;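 active = compounds whose plate-normalised and pattern-corrected inhibition of the luciferase reporter signal at the single screening dose is 50% or more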
Active calls of the source: *; . = no result given.

SMILES	EBV LMP1 NFkB	TWEAK Fn14 block	Peg3 prom inh	TRPM1 prom inh	Shn3 inh set2	TROY signal inh
O=C(Nc1nn[nH]n1)C12CC3CC(CC(C3)C1)C2	-19.8	1.3	8.8	6.3	7.1	0.1
Cc1ccc(C(C[N+](=O)[O-])n2nc(C)cc2C)cc1 (stereo unspecified)	10.5	12.5	28.3	54.7	-3.0	-3.6
O=C(CSc1nc2cc3ccccc3cc2[nH]1)Nc1ccc(F)cc1	-8.9	5.7	-32.2	-8.9	6.0	-8.4
CC/C(=N\Nc1ccccc1[N+](=O)[O-])c1ccc(O)cc1	-12.5	4.5	-66.7	3.7	-50.0	52.6*
COC(=O)C1CC2=C(CCC2=O)N(c2ccccc2)C1=O (stereo unspecified)	-2.8	0.9	-1.0	-3.7	-11.6	-12.9
Cc1ccc(S(=O)(=O)/N=C2\C(=O)c3ccccc3C([O-])=C2n2cc[n+](CCC(C)C)c2)cc1	-1.0	2.5	17.6	68.8*	-3.5	3.4
O=C(O)C(Cc1ccccc1)N1C(=O)c2cccc3cccc(c23)C1=O (stereo unspecified)	5.9	9.6	12.4	13.2	-6.7	9.6
Cc1ccc(NC(=S)N(CCCN2CCCC(C)C2)Cc2ccco2)cc1C (stereo unspecified)	8.1	-2.7	-19.1	-14.7	10.0	-40.1
O=C(COc1ccccc1[N+](=O)[O-])Nc1ccc(NC(=O)c2cc3ccccc3o2)cc1	3.0	1.4	11.3	14.9	-2.9	51.9*
COc1cccc2cc(-c3nnc(-c4ccccc4)o3)c(=O)oc12	49.6*	73.5*	-22.6	4.5	15.6	70.3*
COc1ccc(-c2nc3cc(NC(=O)Cc4ccc(OC)c(OC)c4)ccc3o2)cc1	9.7	10.4	-65.2	28.2	53.3	20.5
COc1ccccc1NC(=O)c1oc2ccccc2c1C	-21.3	-38.9	-221.5	.	-70.7	-59.8
COc1ccc(NC(=O)CSc2nc(-c3ccc(C)cc3)cc(C(F)(F)F)c2C#N)cc1	-23.3	-24.5	9.9	3.2	-20.4	-2.9
COc1ccc(/C(C)=N/NC2=NCCN2)cc1Cl	1.0	8.5	6.8	2.2	26.8	-9.0
Cc1nnc(C)n1/N=C/c1ccc2c(c1)OCCO2	-29.1	0.6	-2.7	11.8	1.0	-5.1
COc1cc(CNCCc2ccc(S(N)(=O)=O)cc2)ccc1OCc1ccc(Cl)cc1	-4.1	-10.4	92.2*	-11.1	44.5	-9.0
O=S(Cc1ccc(Br)cc1)Cc1nnc(SCc2ccc(Cl)cc2)n1-c1ccccc1 (stereo unspecified)	12.9	55.4*	9.6	4.1	54.3	31.2
COc1ccc(CCN(Cc2cccs2)S(=O)(=O)c2ccc(S(=O)(=O)N(C)C3CCCCC3)cc2)cc1OC	17.2	2.6	10.3	-6.0	-7.8	18.0
CCOC(=O)C1C(c2ccc(O)c(OC)c2)NC(=S)NC1(O)C(F)(F)F (stereo unspecified)	8.7	19.1	14.3	-12.5	-7.7	-0.4
COc1ccccc1N1CCN(c2ccc3ccccc3n2)CC1	-29.5	48.7	-197.6	-112.9	-66.0	34.7
O=C(c1n[nH]c(=O)c2ccccc12)N1CCOCC1	-3.4	56.6*	-0.2	3.6	-7.1	.
O=C(COC(=O)c1ccccc1[N+](=O)[O-])c1ccc2c(c1)OCO2	-13.7	78.1*	-65.7	-53.6	-7.7	78.1*
NS(=O)(=O)c1ccc(CCNC(=O)CCCCCn2c(=S)[nH]c3ccc(Br)cc3c2=O)cc1	6.8	17.9	61.6*	16.0	-32.0	-5.4
Nc1ncnc(Sc2ncccn2)c1[N+](=O)[O-]	-56.9	71.2*	101.0*	79.2*	-13.3	30.7
CC1(C)CC(=O)C2=C(C1)NC1=C(C(=O)c3ccccc31)C2c1ccc(O)cc1 (stereo unspecified)	0.4	11.6	14.3	-7.3	17.0	-9.1
SMILES	EBV LMP1 NFkB	TWEAK Fn14 block	Peg3 prom inh	TRPM1 prom inh	Shn3 inh set2	TROY signal inh
N#CCCN(Cc1cccnc1)C(=S)NC(=O)c1ccccc1	1.7	4.3	1.0	8.7	6.0	4.2
Cc1ccccc1-n1sc2cc(F)ccc2c1=O	3.0	3.1	72.7*	6.5	-16.2	-4.6
O=C(COc1ccc(Cl)cc1Cl)OCC(=O)N1CCCc2ccccc21	-5.0	-4.1	1.8	16.3	11.1	8.6
c1ccc2c(-c3ccncc3)c[nH]c2c1	76.6*	20.6	-57.9	-12.9	-9.0	30.6
CCOc1ccc(OCCC(=O)OCC(=O)NNC(=O)c2ccccc2)cc1	3.7	26.7	12.7	6.5	-9.3	-12.4
O=C(Nc1ccc(Oc2ccc(Cl)cc2)c(Cl)c1)c1cc(I)cc(I)c1O	-2.5	57.0*	82.2*	4.8	2.9	72.1*
CC(SC#N)C(=O)C12CC3CC(CC(C3)C1)C2 (stereo unspecified)	-10.8	72.0*	35.8	5.7	2.2	41.1
Cc1cccc(CS(=O)(=O)c2ncc(Cl)c(C(=O)Nc3nnc(C(C)C)s3)n2)c1	56.3*	100.8*	106.5*	76.5*	95.5*	55.0*
OCCCNc1ncnc2sc3c(c12)CCN(Cc1ccccc1)C3	-3.6	69.3*	10.2	-1.8	-3.2	35.8
CCC(C)[C@H]1CNC(=O)C(=O)N1CC1CCCCC1 (stereo partly specified)	.	-3.5	.	.	.	-23.5
Cc1ccc(Cn2cnc3ccccc32)cc1C	6.6	-0.6	-9.6	19.7	23.2	10.7
Cc1ccc(OCC(=O)N/N=C/c2ccc([N+](=O)[O-])o2)cc1	-7.2	0.1	1.8	63.6*	-5.7	8.0
Cc1ccccc1C1=NC(C(F)(F)F)(C(F)(F)F)c2c(n(C)c(=O)n(C)c2=O)N1	-7.4	-2.5	14.5	3.7	-4.8	-4.3
COc1ccc(NC(=O)C2Cc3c(-c4ccco4)ccnc3O2)cc1OC (stereo unspecified)	.	30.5	10.3	.	45.1	11.0
COc1cccc(C(=O)N2CCN(c3nc4cc(C)cc(C)c4cc3C#N)CC2)c1	57.4*	-4.4	15.7	.	3.3	-1.1
Cc1cccn2c(=O)c3cc(C(=O)N4c5ccccc5CC4C)n(C)c3nc12 (stereo unspecified)	28.9	39.2	14.6	18.0	-9.0	23.8
Cc1ccc(NC(=O)c2cc(S(=O)(=O)NCCC3=CCCCC3)ccc2F)cc1	-9.9	57.4*	30.3	-10.2	75.3	34.9
Cc1nc(CC(C)C)cc(C(=O)N2CCCC(CNS(=O)(=O)c3cccs3)C2)n1 (stereo unspecified)	7.3	-2.2	-6.5	-3.9	22.4	-27.9
CCCc1nnc(NC(=O)C2CCN(C(=O)c3ccco3)CC2)s1	-8.5	11.7	-11.8	-3.1	4.6	19.4
Cc1cc(C(=O)NC2CCCc3c2cnn3-c2ccc(C(C)(C)C)cc2)nn1C (stereo unspecified)	21.8	60.5*	-6.3	48.9	77.1	38.6
Cc1ccccc1-c1nc(SCc2cccnc2)c2c(=O)n(C)c(=O)n(C)c2n1	-9.9	-1.4	64.2*	4.7	1.2	18.9

Bioassay records from PubChem BioAssay.
